According to PubChem BioAssay AID926 (National Center for Advancing Translational Sciences (NCATS), 2007):
Hit rate of the full screen: of about 73,000 compounds, about 350 (0.48%) were called active. Not shown: some 17% with an inconclusive outcome. Calls follow the shape of the dose curve; as a rule, active = well fitted activation curve with a large enough effect in the main read-out, with a control signal flat (not every such curve was filed as active); inconclusive = small, poorly fitted or top-dose-only effect, or a change in a side signal; inactive = no such curve, though single readings can be large or run the other way; reference of the percent scale not stated here. This excerpt belongs to a sample that is enriched for actives.

Assays:
[1] = qHTS Assay for Agonists of the Thyroid Stimulating Hormone Receptor; conditions: HEK293-CNG-TSHR cells, membrane potential dye, cAMP; measured here: parental cells max response;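 also: the control signal comes from parental cells without the receptor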
How it was run: (§1)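 HEK 293 cells stably expressing TSHR and a cAMP-gated CNG channel; parental CNG-only cells as counterscreen. Cells preloaded 60 min with membrane potential dye plus 100 uM RO 20-1724, then compound 30 min; fluorescence read at 590 nm.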

[2] = target: Thyrotropin receptor (Homo sapiens) (UniProt P16473); assay: as above; conditions: HEK293-CNG-TSHR cells (CNG channel as cAMP sensor), membrane potential dye, cAMP; series mostly up to 57.1 µM
Sequence of Thyrotropin receptor (Homo sapiens) (P16473 whole entry, looked up): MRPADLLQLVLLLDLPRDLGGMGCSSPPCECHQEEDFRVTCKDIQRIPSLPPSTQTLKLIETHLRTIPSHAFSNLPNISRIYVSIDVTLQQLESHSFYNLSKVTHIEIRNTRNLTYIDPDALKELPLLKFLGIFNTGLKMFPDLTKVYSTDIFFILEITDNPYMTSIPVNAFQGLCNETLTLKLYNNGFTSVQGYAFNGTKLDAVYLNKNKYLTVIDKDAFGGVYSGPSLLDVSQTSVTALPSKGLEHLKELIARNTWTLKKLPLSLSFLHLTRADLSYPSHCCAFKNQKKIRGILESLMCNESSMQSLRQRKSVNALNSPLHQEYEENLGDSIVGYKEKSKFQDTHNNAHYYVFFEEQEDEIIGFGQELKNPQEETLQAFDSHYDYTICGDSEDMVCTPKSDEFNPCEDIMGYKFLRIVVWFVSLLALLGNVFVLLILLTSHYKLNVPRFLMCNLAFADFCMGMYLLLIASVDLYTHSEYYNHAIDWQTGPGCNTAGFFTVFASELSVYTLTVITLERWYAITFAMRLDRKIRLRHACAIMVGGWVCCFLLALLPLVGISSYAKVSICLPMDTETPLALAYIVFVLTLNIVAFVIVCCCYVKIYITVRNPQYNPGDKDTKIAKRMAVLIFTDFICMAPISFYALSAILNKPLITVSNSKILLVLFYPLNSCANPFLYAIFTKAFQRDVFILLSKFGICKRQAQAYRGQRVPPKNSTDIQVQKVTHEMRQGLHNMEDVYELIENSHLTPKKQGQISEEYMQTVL
How it was run: as §1
Potency is read from the fitted curve at half-maximal effect.

For CCOc1ccccc1Oc1cn[nH]c1-c1ccc(OC)cc1O, the activation [1] was 7.48% and the Potency [2] was “inactive”.

In the case of Fc1ccc(-c2nnc3sc(-c4ccc5c(c4)OCO5)nn23)cc1, the activation [1] is reported as 23.4% and the Potency [2] is reported as “inactive”.

For CO[C@H]1COC(=O)[C@H](Cc2ccccc2)NC(=O)C/C=C\[C@@H](C)[C@H](OC)COC(=O)C/C=C\[C@@H]1C, the activation [1] was 25.1% and the activation [2] was 10.2% [at 11.4 µM] (inactive).

For COc1ccc(-c2nc(-c3ccccc3)no2)c(OC)c1, the activation [1] was 7.25% and the Potency [2] was “inactive”.

With Cc1cc(C)cc(C#CC2C=CC(Oc3ccc(C4CCCC4)cc3)C(CO)O2)c1 (stereo not given) the activation [1] was 16.7% and the activation [2] was 5.07% [at 11.4 µM] (inactive).

With CN(C)C(=O)c1ccc(-c2cncnc2Nc2ccccc2)cc1 the activation [1] was -2.37% and the Potency [2] was “inactive”.

With O=C(CSc1nc2c(cnn2-c2ccc(F)cc2)c(=O)[nH]1)N1CCCCCC1 the activation [1] was 1.57% and the Potency [2] was “inactive”.

In the case of O=C(CCn1c(=O)oc2ccccc21)Nc1ccon1, the activation [1] is reported as 5.04% and the Potency [2] is reported as “inactive”.

In the case of CCOc1ccc(-c2nnn(CC(=O)N3CCN(c4ccc(OC)cc4)CC3)n2)cc1OCC, the activation [1] is reported as -8.4% and the Potency [2] is reported as “inactive”.

With BrC1C(Br)C(Br)C(Br)C(Br)C1Br (stereo not given) the activation [1] was 2.31% and the Potency [2] was “inactive”.

With CCCCNc1nc2c(c(=O)[nH]c(=O)n2C)n1CCOc1ccccc1 the activation [1] was 0.873% and the Potency [2] was “inactive”.

With O=C(c1cccs1)N1CCN(Cc2ccc3c(c2)OCO3)CC1 the activation [1] was -2.72% and the Potency [2] was “inactive”.

With COC(=O)[C@@]1(Cc2ccc(F)cc2)[C@H]2c3cc(C(=O)N(C)C)n(CCc4c[nH]c5ccc(OC)cc45)c3C[C@H]2CN1C(=O)c1ccccc1 the activation [1] was 3.36% and the Potency [2] was “inactive”.

In the case of COc1ccc(OC)c(Nc2nc(-c3ccc(O)c(O)c3)cs2)c1, the activation [1] is reported as -4.42% and the Potency [2] is reported as “inactive”.

For O=C(O)COc1nsnc1N1CCOCC1, the activation [1] was -10.1% and the Potency [2] was “inactive”.

In the case of COc1ccc(C2SCCN2S(=O)(=O)c2ccccc2)cc1OC (stereo not given), the activation [1] is reported as 15.1% and the Potency [2] is reported as 31.6 µM (active).

For CC1(C)S[C@@H]2[C@@H](NC(=O)[C@@H](N)c3ccccc3)C(=O)N2[C@H]1C(=O)O, the activation [1] was -1.13% and the Potency [2] was “inactive”.

With CN1CCC(CNC(=O)c2ccc(-n3c(=O)c(=O)[nH]c4ccccc43)cc2)CC1 the activation [1] was -0.798% and the Potency [2] was “inactive”.

With COc1cccc([C@H]2Oc3ccc(OC)cc3/C(=N\OCC[C@@H]3C=C[C@H](OC(C)=O)[C@H](COC(C)=O)O3)[C@@H]2O)c1 the activation [1] was 1.81% and the activation [2] was 9.23% [at 11.4 µM] (inactive).

For CC(C)CN1CCc2nc(-c3ccccc3)c3c(c2C1)COC(C)C3 (stereo not given), the activation [1] was -2.08% and the activation [2] was -2.84% [at 11.4 µM] (inactive).

With Cc1ccc2nc(-c3ccccc3)cc(C(=O)O)c2c1 the activation [1] was -5.12% and the Potency [2] was “inactive”.

In the case of CC(C)N(C(=O)Cn1c(SCC(=O)N2CCN(c3ccccc3)CC2)nc2ccccc21)C(C)C, the activation [1] is reported as 11.2% and the Potency [2] is reported as “inactive”.

For C=CCn1cnc2scc(-c3ccccc3)c2c1=O, the activation [1] was -2.42% and the Potency [2] was “inactive”.

In the case of CC(=O)N1[C@H](C)C=C[C@]1(Cc1ccccc1)C(=O)NCc1ccccn1, the activation [1] is reported as 7.85% and the Potency [2] is reported as “inactive”.

For CNC(=O)c1c(NC(=O)c2ccc(S(=O)(=O)N3CCOCC3)cc2)sc2c1CCC2, the activation [1] was 0.0362% and the Potency [2] was “inactive”.

With Cn1nc(-c2ccc(N3CCOCC3)c(NC(=O)c3ccccc3)c2)c2ccccc2c1=O the activation [1] was 29.3% and the Potency [2] was 25.1 µM (active).

For Cn1c(=O)c(-c2ccccc2)nc2cnc(N3CCNCC3)nc21, the activation [1] was 4.18% and the Potency [2] was “inactive”.

With CCOC(=O)[C@]1(C(/C=C/c2ccco2)NC(=O)OC)CCCC1=O (stereo not given in full) the activation [1] was 0.322% and the activation [2] was 14% [at 11.4 µM] (inactive).

In the case of CCc1c(C)sc(NC(=O)OC)c1C(=O)N1CCOCC1, the activation [1] is reported as -1.6% and the Potency [2] is reported as “inactive”.

In the case of O=C(Cn1cc2c(n1)CCCCC2)NCCN1CCOCC1, the activation [1] is reported as 1.85% and the Potency [2] is reported as “inactive”.

For CO[C@H]1COC(=O)[C@@H](OCc2ccccc2)/C=C\[C@H](C)[C@@H](OC)COC(=O)[C@H](OCc2ccccc2)/C=C\[C@@H]1C, the activation [1] was -2.98% and the activation [2] was -1.59% [at 11.4 µM] (inactive).

With C#CCCCCCCCCCCCCCCCC(=O)O the activation [1] was 7.8% and the Potency [2] was “inactive”.

In the case of COCc1cc(C)nc(Nc2cc(C)ccc2C)c1C#N, the activation [1] is reported as 18.4% and the Potency [2] is reported as “inactive”.

In the case of O=C(O)CCC(=O)N(Cc1cccs1)Cc1cccs1, the activation [1] is reported as 4.58% and the Potency [2] is reported as “inactive”.

For Nc1nonc1C(=O)NCCc1ccccc1, the activation [1] was -2.18% and the Potency [2] was “inactive”.

For CC1CCCCN1CCCNC(=O)c1ccc(-n2c(=O)c(=O)[nH]c3ccccc32)cc1 (stereo not given), the activation [1] was -4.46% and the Potency [2] was “inactive”.

With O=C(COC(=O)CCC(=O)c1cccs1)NCc1ccco1 the activation [1] was 10.5% and the Potency [2] was “inactive”.

For CCCn1c(C)nc2c(NCCCCN(CC)CC)nc(C)nc21, the activation [1] was 4.8% and the Potency [2] was “inactive”.

For OC(COc1cccc(OCC(O)CN2CCCC2)c1)CN1CCCC1 (stereo not given), the activation [1] was -1.83% and the activation [2] was -1.13% [at 11.4 µM] (inactive).

With COC(=O)[C@@]1(Cc2ccc(F)cc2)[C@@H]2[C@@H](CC(=O)[C@H]2CC(=O)C(=O)N2CCCC2)CN1C(=O)c1ccccc1 the activation [1] was 18.8% and the Potency [2] was “inactive”.

With O=c1c(-c2ccc(F)c(F)c2)nc2cncnc2n1-c1ccccc1 the activation [1] was 19.9% and the Potency [2] was “inactive”.

With CCOC(=O)c1c(NC(=O)CCC(=O)NCc2ccco2)sc2c1CCCC2 the activation [1] was 12.9% and the Potency [2] was “inactive”.

With CC(C)(C)[Si](OCC[C@@H]1C[C@@]1(C)[C@@H](NP(=O)(c1ccccc1)c1ccccc1)c1ccccc1)(c1ccccc1)c1ccccc1 the activation [1] was 13.3% and the Potency [2] was “inactive”.

In the case of Cc1ccc2oc(=O)ccc2c1, the activation [1] is reported as 1.36% and the Potency [2] is reported as “inactive”.

In the case of O=C(COC(=O)C12CC3CC(CC(C3)C1)C2)NCc1ccco1, the activation [1] is reported as -8.57% and the Potency [2] is reported as 0.794 µM (active).

In the case of Cc1ccc(S(=O)(=O)N2CCCC2CO)cc1 (stereo not given), the activation [1] is reported as -3.4% and the activation [2] is reported as -5.75% [at 11.4 µM] (inactive).

With O=C1OC(NC(=O)c2ccccc2)C(N2CCOCC2)=C1Cl (stereo not given) the activation [1] was 4.11% and the Potency [2] was “inactive”.

In the case of CC(C)(C)c1ccc(C(=O)NCCC(=O)NCc2ccco2)cc1, the activation [1] is reported as -0.34% and the Potency [2] is reported as “inactive”.

For Cc1cccc(Br)c1, the activation [1] was 15% and the Potency [2] was “inactive”.

For CC(=O)OCC(=O)[C@@]1(O)CC[C@@H]2[C@H]3CCC4=CC(=O)C=C[C@]4(C)[C@]3(F)[C@@H](O)C[C@@]21C, the activation [1] was -1.34% and the Potency [2] was “inactive”.

In the case of C[C@H]1CC[C@H](C(=O)O)N[C@@H]1c1ccc(C#Cc2ccccc2)cc1, the activation [1] is reported as 0.689% and the activation [2] is reported as 0.128% [at 11.4 µM] (inactive).

In the case of CC1CN(c2cc(=O)n(Cc3ccc(F)cc3)c(=O)[nH]2)CC(C)O1 (stereo not given), the activation [1] is reported as 3.44% and the Potency [2] is reported as “inactive”.

With CC1(C)OC(C(O)(c2ccccc2)c2ccccc2)C(C(O)(c2ccccc2)c2ccccc2)O1 (stereo not given) the activation [1] was 25.8% and the activation [2] was 15.4% [at 11.4 µM] (inactive).

For CN1CCN(Cc2nc3c(c(=O)n(C)c(=O)n3C)n2Cc2cccc3ccccc23)CC1, the activation [1] was 2.12% and the Potency [2] was “inactive”.

For CCc1ccc(-c2nnn(Cc3nn[nH]n3)n2)cc1, the activation [1] was 16% and the Potency [2] was “inactive”.
